Data published in PubChem BioAssay (NCI).
Compounds without any hit were thinned out: in the full panel of roughly 83,000, 20% have a hit.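 Step 1: grow cells in 96-well plates. Step 2: add test compound at a single concentration. Step 3: incubate 48 h. Step 4: record percent growth.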 A number with no mark means an inactive call. Calls of active or inactive are those of the source. The calls were made as follows: active = growth percent below 10; inactive = the rest.

Legend:
Experiment in all cases: NCI-60 one-dose screen, 48 h (100 = growth as untreated, 0 = no growth, -100 = all killed)
Conditions in all cases: 10 µM unless noted
SN12C renal = tested on: SN12C renal
UO-31 renal = tested on: UO-31 renal
TK-10 renal = tested on: TK-10 renal
ACHN renal = tested on: ACHN renal
CAKI-1 renal = tested on: CAKI-1 renal
A498 renal = tested on: A498 renal
CCRF-CEM leukemia = tested on: CCRF-CEM leukemia
MOLT-4 leukemia = tested on: MOLT-4 leukemia
SR leukemia = tested on: SR leukemia

| Compound | growth (SN12C renal) | growth (UO-31 renal) | growth (TK-10 renal) | growth (ACHN renal) | growth (CAKI-1 renal) | growth (A498 renal) | growth (CCRF-CEM leukemia) | growth (MOLT-4 leukemia) | growth (SR leukemia) |
| --- | --- | --- | --- | --- | --- | --- | --- | --- | --- |
| CN1CCN(CC(=O)Nc2nc3c(s2)Nc2cc(Cl)c(Cl)cc2NC3=O)CC1 | 109% | 85.4% | 95.8% | 105% | 102% | 106% | 99.8% | 90.8% | 98.8% |
| COc1ccc(Nc2nccc(N3CCN(c4c5ccc(Cl)cc5nc5ccc(OC)cc45)CC3)n2)cc1 | 68.5% | 47.5% | 59.2% | 57.8% | 71.5% | 62.9% | 4.07% (active) | -2.31% (active) | 21.1% |
| S=C1SCN(Cc2ccccc2)CN1Cc1ccco1 | 93.5% | 78.6% | 28.7% | 107% | 96.7% | 99% | 10.8% | 51.6% | 22% |
| Clc1ccc2nc(Cl)c3ccccc3c2c1 | 87.3% | 4.03% (active) | 9.12% (active) | 1.26% (active) | 76.7% | 19.7% | 81.6% | 83% | 1.29% (active) |
| COc1ccc(/C=N\Nc2ccc([N+](=O)[O-])cn2)cc1OC | 26.2% | -11.9% (active) | -63.4% (active) | -3.48% (active) | 43.1% | -26.2% (active) | 124% | 101% | 52.9% |
| Clc1cc(Cl)c(OCC#CI)cc1Cl | 53.7% | 38.4% | 69.8% | 2.93% (active) | 15.7% | 119% | 27.8% | 41.5% | 11.4% |
| CC12CCC3C(CCC4CC(=O)/C(=C\O)CC43C)C1CCC(=O)O2 (stereo unspecified) | 107% | 55.9% | 115% | 109% | 105% | 115% | – | 106% | – |
| COc1ccc(-c2noc(N)c2-c2cc(OC)c3c(c2)OCO3)cc1 | 35.8% | 52.2% | 39% | 40.8% | 32.7% | – | 5.26% (active) | 18.4% | -25.8% (active) |
| COc1ccc(-c2c(N)noc2-c2cc(OC)c3c(c2)OCCO3)cc1 | 30.8% | 41% | 77.8% | 22.3% | 45.4% | 2.33% (active) | 13.4% | – | 11.6% |
| CC(C)(C)c1cc(O)c(O)c(C(C)(C)C)c1 | 60.3% | 27.3% | 35.8% | 18.3% | – | 60.6% | – | 6.61% (active) | 11.2% |
| CN(C)c1ccc2[nH]c3c(C(N)=O)cc(=O)c(=O)c=3oc2c1 | 54.5% | 56.3% | 111% | 29.7% | 83.2% | 87.7% | – | 9.08% (active) | 31% |
| CCOC(Cc1c(N)[nH]c(=S)[nH]c1=O)OCC | 110% | 86% | 108% | 94.9% | – | 104% | – | 88% | 90.8% |
| COc1ccc2nc(-c3ccc(-n4cncc4-c4ccc(OC)c(N)c4)cc3)sc2c1 | 111% | 70.1% | 114% | 103% | 106% | – | 95.6% | 66.3% | 69.3% |
| C[n+]1ccc(C#N)c2ccccc21 | 104% | 55.4% | 129% | 81.9% | – | 95.3% | 54.1% | 64.5% | 67.5% |
| O=C1NCN(c2ccccc2)C12CCN(CCCC(c1ccc(F)cc1)c1ccc(F)cc1)CC2 | 60.5% | 26.1% | 66.1% | 61.7% | 76.8% | 57.7% | 94.4% | 34.3% | 8.54% (active) |
| Cc1ccc2c(c1)O/C(=C\c1ccc([N+](=O)[O-])o1)C2=O | 34.7% | -21.6% (active) | -32.7% (active) | 1.36% (active) | 36.8% | 122% | – | -1.6% (active) | 10.6% |
| O=C1/C(=C/c2ccc([N+](=O)[O-])o2)Oc2ccc(Br)cc21 | 40.3% | -18.6% (active) | -28.5% (active) | 1.25% (active) | 74% | 113% | – | 1.28% (active) | 8.8% (active) |

| Compound | growth (SN12C renal) | growth (UO-31 renal) | growth (TK-10 renal) | growth (ACHN renal) | growth (CAKI-1 renal) | growth (A498 renal) | growth (CCRF-CEM leukemia) | growth (MOLT-4 leukemia) | growth (SR leukemia) |
| --- | --- | --- | --- | --- | --- | --- | --- | --- | --- |
| CCN1C(=O)c2ccc3c4c(ccc(c24)C1=O)C(=O)N(CCCNCc1ccccc1OC)C3=O | -91.6% (active) | -42.5% (active) | -28.3% (active) | -67.1% (active) | -11.4% (active) | -80.7% (active) | – | -51.7% (active) | -42% (active) |
| O=C(CCc1nnc(Cn2cncn2)o1)c1nc2ccccc2[nH]1 | 92.6% | 92.4% | 108% | 113% | 102% | 96% | 96.4% | – | 82% |
| O=C(NCCCO)c1cc(Cl)ccc1O | 12.9% | 48.1% | 24.9% | 14.6% | – | 53.2% | – | 33.2% | 26.1% |
| C[C@]12CC[C@@H]3c4ccc(O)c([N+](=O)[O-])c4CC[C@H]3[C@@H]1CC[C@@H]2NS(=O)(=O)c1cccc(Br)c1 | 21.4% | 3.61% (active) | 42.8% | 24.4% | 17.8% | 54.2% | – | 18.2% | -12.1% (active) |
| O=C(/C(=N/O)S(=O)(=O)c1ccccc1)c1cccs1 | 101% | 96.8% | 89.5% | 112% | 103% | 103% | 98.5% | – | 85.9% |
| O=C(Nc1cccc(-n2cc(-c3ccncc3)c(-c3ccc(O)c(Cl)c3)n2)c1)Nc1ccc(Cl)c(C(F)(F)F)c1 | 9.97% (active) | -18.9% (active) | -15% (active) | 10.7% | -30.9% (active) | 37.6% | – | -20.6% (active) | 3.22% (active) |
| Nc1ccc(C2=NN(c3ccccc3)C(c3ccc(Cl)cc3)C2)cc1 (stereo unspecified) | 76.9% | 55.1% | 74.2% | 82.1% | 80.9% | 74.7% | 64.2% | – | 2.52% (active) |
| COc1ccc(-c2cnnn2-c2cc(OC)c3c(c2)OCO3)cc1 | 36.8% | 50% | 40% | 38.8% | 29.6% | – | 0.869% (active) | 4.11% (active) | -30.4% (active) |
| O=C1C(=O)c2ccc(Br)cc2-c2cc(Br)ccc21 | 34.1% | 48.4% | 114% | 39% | 58.1% | 115% | 10.1% | – | 4.99% (active) |
| C=C(C)[C@@H]1C[C@H](O)Cc2cc(Cl)cc(Cl)c2N1 | 96.9% | 81.4% | 98.7% | 95.9% | 91.6% | 87.2% | 103% | 88.3% | 108% |
| CSc1nc2c(c(=O)[nH]1)C(c1ccc(Cl)cc1)C1=C(N2)/C(=C/c2ccc(Cl)cc2)CNC1 (stereo unspecified) | 39.7% | 16.8% | 78.9% | 72.5% | 76.8% | 18.3% | – | 18.7% | -16.2% (active) |
| O=C(OCCBr)c1ccc(Cl)c([N+](=O)[O-])c1 | 102% | 88.9% | 106% | 104% | – | 97.6% | – | 83.7% | 86.5% |
| O=C(c1ccccc1)c1ccco1 | 88.4% | 88.7% | 96% | 98.9% | – | 109% | 93.3% | – | 106% |
| COc1cccc(C2C(C#N)=C(N)Oc3cc(OC)ccc32)c1 (stereo unspecified) | 24.9% | 41.6% | 50.6% | 29.7% | 20.6% | – | -1.19% (active) | 1.42% (active) | -30.3% (active) |
| Cn1c(=O)c2nc(SCc3ccccc3)n(C)c2n(C)c1=O | 90.4% | 98.3% | 111% | 99.1% | 119% | 77.3% | 122% | – | 83.3% |
| CCN1C[C@@H](C)n2c(c(O)c3c(=O)n(Cc4ccc(F)c(Cl)c4)nc(C(=O)NC)c32)C1=O | 9.18% (active) | 11% | 31.6% | 13.7% | 15.9% | -7.58% (active) | 40.4% | – | 2.73% (active) |
